KDM5B inh = inhibitors of human KDM5B histone demethylase. KDM5B demethylase, FDH-coupled NADH fluorescence (FDH is formaldehyde dehydrogenase). 220,000 tested, 2.6% active. Potency, µM (highest dose often 57.7 µM), usual class: inhibitors; note: nearly all actives have a fitted effect of over 70% in size
Target sequence (Q9UGL1 whole entry, looked up): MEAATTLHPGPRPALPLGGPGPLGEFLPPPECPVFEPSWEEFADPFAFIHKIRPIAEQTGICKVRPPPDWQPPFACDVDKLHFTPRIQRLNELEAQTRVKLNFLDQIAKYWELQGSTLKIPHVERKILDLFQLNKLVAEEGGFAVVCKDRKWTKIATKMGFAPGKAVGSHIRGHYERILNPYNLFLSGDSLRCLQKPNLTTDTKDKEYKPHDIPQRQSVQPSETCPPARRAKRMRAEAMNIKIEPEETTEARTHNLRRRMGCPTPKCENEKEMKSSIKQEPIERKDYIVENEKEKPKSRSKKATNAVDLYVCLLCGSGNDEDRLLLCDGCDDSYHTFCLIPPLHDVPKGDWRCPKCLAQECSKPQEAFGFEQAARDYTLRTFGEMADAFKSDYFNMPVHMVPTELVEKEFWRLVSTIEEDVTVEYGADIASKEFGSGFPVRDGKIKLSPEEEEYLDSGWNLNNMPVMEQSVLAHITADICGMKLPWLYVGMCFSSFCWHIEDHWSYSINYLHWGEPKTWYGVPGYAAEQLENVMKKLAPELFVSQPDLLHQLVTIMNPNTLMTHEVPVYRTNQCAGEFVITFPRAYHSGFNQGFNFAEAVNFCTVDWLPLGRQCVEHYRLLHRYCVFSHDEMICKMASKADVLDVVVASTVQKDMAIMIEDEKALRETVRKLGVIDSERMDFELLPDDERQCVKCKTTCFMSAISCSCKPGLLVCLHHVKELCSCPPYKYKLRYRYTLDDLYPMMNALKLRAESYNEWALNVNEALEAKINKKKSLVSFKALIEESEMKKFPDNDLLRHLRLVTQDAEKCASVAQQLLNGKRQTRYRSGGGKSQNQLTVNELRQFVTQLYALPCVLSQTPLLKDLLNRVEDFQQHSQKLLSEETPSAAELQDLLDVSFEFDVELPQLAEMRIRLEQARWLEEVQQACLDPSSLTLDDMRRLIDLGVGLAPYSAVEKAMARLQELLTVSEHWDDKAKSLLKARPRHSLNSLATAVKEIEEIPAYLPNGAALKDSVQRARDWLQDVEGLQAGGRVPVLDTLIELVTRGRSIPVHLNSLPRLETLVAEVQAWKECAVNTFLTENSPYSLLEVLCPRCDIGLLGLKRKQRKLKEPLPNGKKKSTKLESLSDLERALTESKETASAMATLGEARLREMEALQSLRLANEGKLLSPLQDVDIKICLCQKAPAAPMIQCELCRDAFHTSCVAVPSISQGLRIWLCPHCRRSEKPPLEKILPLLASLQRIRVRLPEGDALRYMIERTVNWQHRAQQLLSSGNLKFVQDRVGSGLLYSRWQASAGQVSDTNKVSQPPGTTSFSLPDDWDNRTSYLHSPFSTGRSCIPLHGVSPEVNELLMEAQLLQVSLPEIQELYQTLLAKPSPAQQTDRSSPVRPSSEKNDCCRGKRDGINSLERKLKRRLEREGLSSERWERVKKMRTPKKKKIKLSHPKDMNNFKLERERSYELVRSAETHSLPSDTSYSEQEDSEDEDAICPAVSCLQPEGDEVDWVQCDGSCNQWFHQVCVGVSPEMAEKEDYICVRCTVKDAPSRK
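Inhibition is measured as reduced NADH fluorescence generation from FDH coupling to formaldehyde release. Truncated KDM5BΔAP at 200 nM final acts on H3K4me3 peptide (12.5 µM in substrate mix) in pH 7.5 HEPES buffer with Tween-20, 30 min, room temperature.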
SNCA expr inh = inhibitors of alpha-synuclein (SNCA) gene expression. HEK-293 SNCA-luciferase knock-in, luminescence, 24 h. Potency, µM (titrated, usually from 57.2 µM), actives largely listed as inhibitors. 140,000 tested, 0.17% active; note: nearly all actives have a fitted effect of over 45% in size
HEK293 viab = counter-screen for SNCA expression inhibitors: cell viability; 150,000 tested, 0.12% active; Potency, µM (series often up to 57.1 µM), actives largely listed as cytotoxic; HEK-293-SNCA-luc viability, GF-AFC fluorescence, 24 h; AID 1671193; note: nearly all actives have a fitted effect of over 30% in size
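HEK-293-SNCA-luc cells (1500/well) plated 24 h, then exposed 24 h to a dilution series; GF-AFC added 30 min at 37C, fluorescence 405/540 nm; normalised to medium-only and DMSO wells, Hill fit.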
IP6K1 inh = blocks human inositol hexakisphosphate kinase 1; activity change, % (series mostly up to about 58 µM); 140,000 tested, 0.81% active; IP6K1 kinase, ADP-Glo luminescence, 2 h; hits give low values; in the data active = activity change below about -25%
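ADP-Glo luminescence measures ADP made by human IP6K1 during a 2 h RT reaction with ATP/IP6 (mix at 1.3 mM/130 uM); top library doses 57.5 and 19.1 uM final.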
Hits are given with their value; . = inactive; ? = inconclusive; / = not tested or not shown; ! = a repeat was not active; [ ] = dose if it differs, or a comment. Only some compounds are listed: those with a hit (about 3% of all), similar ones and a draw of the others. Unless noted, calls come from the whole dose curve; as a rule, active = well fitted curve in the direction sought with a large enough effect; inconclusive = small, poorly fitted or top-dose-only effect, or another doubt; inactive = no such curve, though single readings can be large; an effect the other way counts as inactive or inconclusive.

SMILES | KDM5B inh | SNCA expr inh | HEK293 viab | IP6K1 inh
Cc1ccc(C)c(C(=O)NCc2nnc3ccc(-c4ccc(C)c(C)c4)nn23)c1 | 14µM | . | . | .
Cc1ccc2c(C(=O)NCc3ccc(C(F)(F)F)cc3)cc(NC(=O)C(C)C)cc2n1 | 15.8µM | . | . | .
CCc1noc(-c2cccn3c(CNC(=O)C(C)c4ccccc4)nnc23)n1 (stereo not given) | 22µM | . | . | .
CC(c1cccc(Cl)c1)N(C)CCS(=O)(=O)CCC(N)=O (stereo not given) | . | / | / | /
Clc1ccc2ncc(-c3cccc(NC4CNC4)n3)n2c1 | / | 0.61µM | . | .
COc1ccc(C(=O)N2CCCC3(C2)Nc2cccnc2NC3=NC2CCCC2)cn1 (stereo not given) | ? | . | . | .
CNC(=O)[C@@H]1CN(S(=O)(=O)c2ccc(F)c(C)c2)C[C@H]1C1CCN(C)CC1 | 22µM | ? | .[12.5 µM] | .
Cc1noc(C)c1-c1cnc(Nc2ccc(F)c(Cl)c2)c2c1CCO2 | 17.8µM | . | . | .
CCc1ccc([S+](=O)([O-])c2nnn3c2nc(NCc2ccncc2)c2ccccc23)cc1 | 50.1µM | . | . | .
CC/C=C(/C)C(=O)Nc1ccc(SC)cc1 | . | / | / | /
Cc1cc2cc(-c3c(C)noc3C)nc(-c3ccc([S+](C)(=O)[O-])cc3)c2o1 | 35µM | . | . | .
COc1ccc(C(=O)N2CCC3(CC2)N=C(c2ccc(Br)cc2)NO3)cc1 | ? | ? | . | .
CCOC(=O)[C@@H]1CN(C(=O)c2cccc(OC)c2)[C@H]2c3ccccc3O[C@@H]12 | / | / | / | .
COC(=O)c1ccc(C2C(C(C)=O)C(=O)CC(C)(O)C2C(C)=O)cc1 (stereo not given) | . | / | / | /
Cc1ccc(-c2csc3ncnc(Sc4nnc(C)s4)c23)cc1 | . | / | / | /
O=c1cc(-c2cnccn2)oc2c(Nc3ccccn3)nccc12 | 40µM | . | . | .
COc1ccc2cc(C3CN(CCC(=O)NC(C)(C)C)CCO3)ccc2c1 (stereo not given) | ? | . | . | .
Cc1ccc2cc(C(=O)N3CCCC(C(=O)N4CCOCC4)C3)[nH]c2c1 (stereo not given) | . | / | / | /
CCn1c(CO)nnc1C1CC(NC(=O)c2cnc3sccn3c2=O)C1 (stereo not given) | 28.2µM | . | . | .
COc1cccc(CN2CCC3(CC2)NCCc2c3[nH]c3ccc(OC)cc23)c1 | 25µM | ? | .[12.5 µM] | .
Cc1cc(C(=O)N2CCCC(C(=O)Nc3cccc(-c4cc5ccccc5[nH]4)c3)C2)nn1C (stereo not given) | 32µM | ? | ? | .
Cc1csc(NC(=O)c2ccc3c(c2)OCCN(CCC(F)(F)F)C3)n1 | 35µM | . | . | .
Cc1nn(-c2ccccc2)c2c1C(C)N(C1CN(C(=O)Nc3ccccc3F)C1)C2=O (stereo not given) | / | / | / | .
Cc1cc(C)n2ncc(C(=O)N3CCC(c4[nH]ncc4-c4ccccc4)CC3)c2n1 | ? | . | . | .
Cn1ncc2c(C(=O)NC3CCc4ccccc43)cc(-c3ccccc3C(F)(F)F)nc21 (stereo not given) | / | / | / | .
SMILES | KDM5B inh | SNCA expr inh | HEK293 viab | IP6K1 inh
Cc1cccc(-c2noc([C@@H]3Cc4nc[nH]c4CN3C(=O)c3ccc(F)cc3)n2)c1 | . | ? | . | .
COCCNc1ncc(-c2ccsc2)c2c1OCC2 | 35µM | . | . | .
CC(=O)N1CCC(N2C[C@@H]3C[C@H](C2)c2c(NC(=O)NC4CCCCC4)ccc(=O)n2C3)CC1 | ? | . | . | .
Cc1cc(NCCN2CCNC2=O)n2nc(C)cc2n1 | 17.8µM | . | . | .
COc1cc2c(cc1OC)C(C[C@H]1CN(C(=O)Nc3ccc(Cl)cc3)CC[C@H]1CC(=O)O)=NCC2 | 28.2µM | . | . | .
CCOC(=O)[C@H]1[C@@H](O)C(=O)N(Cc2ccccc2)C12CCN(C(=O)C1CCC1)CC2 | / | / | / | .
CCc1ccccc1NC(=O)C1c2ccccc2C(=O)N(CCOC)C12CCCC2 (stereo not given) | . | . | . | .
FC(F)(F)c1cccc(Nc2ncc(-c3cccnc3)c3c2OCC3)c1 | 28µM | . | . | .
COc1ncccc1-c1cnc2[nH]cc(CC(=O)Nc3ccncc3)c2c1 | 40µM | . | . | .
O=C(Cc1c[nH]c2ccccc12)N1CCCC2(C1)Nc1cccnc1NC2=NC1CCCC1 (stereo not given) | ? | . | . | .
Cc1cc(=O)n(CC(=O)Nc2cccc(Cl)c2)c(N2CCc3ccccc3C2)n1 | 12.6µM | ? | ? | .
COc1ccc(-c2cnc(Nc3ccc(CN4CCN(C)CC4)cc3)c3c2CCO3)cn1 | ? | . | ? | .
Fc1ccc(-c2noc([C@@H]3Cc4nc[nH]c4CN3Cc3ccccc3)n2)cc1Cl | 35µM | . | . | .
Cc1noc(-c2cccc(OC3CN(C(=O)c4cccc5[nH]ccc45)C3)c2)n1 | 28µM | . | . | .
COc1ccc(Cl)cc1NC(=O)CCC1CCCN(c2ccc(C(F)(F)F)cn2)C1 (stereo not given) | 28µM | . | . | .
O=C(NCCC1CCN(Cc2ccccc2)CC1)C1CCCN(c2ncnc3nc[nH]c23)C1 (stereo not given) | . | / | / | /
CCn1c(CO)nnc1C1CC(NC(=O)c2nc(-c3ccccc3)[nH]c2C)C1 (stereo not given) | . | . | . | .
C[S+](=O)([O-])Nc1cccc(-c2nc(N3CCOCC3)cc3c2CN(CC2CC2)C3=O)c1 | 28.2µM | . | . | .
COc1cccc(-c2cc3c(=O)n(CCNC(=O)c4cccc5[nH]ccc45)ccn3n2)c1 | 25.1µM | . | . | .
COc1ccccc1/C=C/CN1CCn2nc(CO)cc2C1 | 28µM | . | . | .
CO[C@H]1C=CC=C(C)C(=O)NC2=CC(=O)C(NCCN(C)C)=C(C[C@@H](C)C[C@H](OC)[C@@H](O)[C@@H](C)C=C(C)[C@@H]1OC(N)=O)C2=O | / | 0.054µM | ? | /
COc1ccc(-n2c(=O)c3c(n2Cc2ccccc2)CN(Cc2ccc(F)cc2)CC3)cc1 | . | . | ? | .
Cn1ncc(N2CCOC(CCNc3cnc4ccccc4n3)C2)cc1=O (stereo not given) | 32µM | . | . | .
COc1nccnc1NC1CCN(S(=O)(=O)c2ccccc2)CC1 | 25.1µM | . | . | .
Oc1ccc(-c2nc(C3CC3)nc3c2CCN(Cc2ccccc2C(F)(F)F)CC3)cc1 | . | . | . | .
O=Cc1ccc(-c2cncc(C(=O)O)c2)cc1 | 100µM | . | . | .
COc1ccc(C(=O)N[C@H]2C[C@H]3C(=O)Nc4ccc(-c5cccs5)cc4C(=O)N3C2)cc1 | 35.5µM | . | ? | .
Cc1cccc2sc(NC(=O)NC3CC(=O)N(c4ccc5c(c4)OCCO5)C3)nc12 (stereo not given) | . | / | / | /
Cc1sc(N)c(C#N)c1-c1ccc(CC(C)C)cc1 | . | / | / | /
Cc1ccc(-c2ccccc2CN2CCC(C(=O)N3CCN(c4ncccn4)CC3)CC2)cc1Cl | / | ? | . | .

Assay outcomes deposited in PubChem by National Center for Advancing Translational Sciences (NCATS).
